What all share (experiment): DAPPL (digital affinity profiling via proximity ligation, sequencing); 10 mM Tris-HCl pH 7.5, 50 mM NaCl, 1 mM DTT, 4% glycerol, room temperature, 30 min; GST-TFs on glutathione beads, 16-mer random dsDNA library, 0.1% formaldehyde crosslink after washing; high values mean tight binding
The target in assay [1] is T1, FLI1 (Homo sapiens, UniProt Q01543 1-452).
T1 sequence: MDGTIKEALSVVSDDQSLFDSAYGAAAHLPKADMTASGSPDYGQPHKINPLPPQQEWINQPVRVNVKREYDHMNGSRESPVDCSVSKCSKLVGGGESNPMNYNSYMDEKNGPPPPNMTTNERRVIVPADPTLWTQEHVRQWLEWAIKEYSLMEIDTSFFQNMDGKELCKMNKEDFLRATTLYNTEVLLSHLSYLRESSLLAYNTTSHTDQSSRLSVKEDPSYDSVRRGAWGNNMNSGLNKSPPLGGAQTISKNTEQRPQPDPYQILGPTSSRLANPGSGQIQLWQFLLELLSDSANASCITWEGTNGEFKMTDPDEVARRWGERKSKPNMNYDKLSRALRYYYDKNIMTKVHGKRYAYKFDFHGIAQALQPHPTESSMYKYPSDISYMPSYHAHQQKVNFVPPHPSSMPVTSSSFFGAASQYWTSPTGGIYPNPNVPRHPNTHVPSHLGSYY
Particulars: protein: recombinant; tags: N-terminal GST; dsDNA, one strand shown. A digest of the protocol:
(§1)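 Each value of binding signal is a hexamer's read frequency for a factor divided by the same hexamer's frequency in the tag-only sample. Barcoded, bead-captured GST fusions of human transcription factors made in yeast were pooled with that sample and incubated with 200 nmole of a random double-stranded 16-mer DNA library in Tris/NaCl/DTT/glycerol buffer at room temperature for 30 min. Washing, 0.1% formaldehyde crosslinking, proximity ligation, PCR and Illumina NextSeq500 sequencing followed.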

The target of assay [2] is T2, ELK1 (Homo sapiens, UniProt P19419 1-428).
T2 sequence: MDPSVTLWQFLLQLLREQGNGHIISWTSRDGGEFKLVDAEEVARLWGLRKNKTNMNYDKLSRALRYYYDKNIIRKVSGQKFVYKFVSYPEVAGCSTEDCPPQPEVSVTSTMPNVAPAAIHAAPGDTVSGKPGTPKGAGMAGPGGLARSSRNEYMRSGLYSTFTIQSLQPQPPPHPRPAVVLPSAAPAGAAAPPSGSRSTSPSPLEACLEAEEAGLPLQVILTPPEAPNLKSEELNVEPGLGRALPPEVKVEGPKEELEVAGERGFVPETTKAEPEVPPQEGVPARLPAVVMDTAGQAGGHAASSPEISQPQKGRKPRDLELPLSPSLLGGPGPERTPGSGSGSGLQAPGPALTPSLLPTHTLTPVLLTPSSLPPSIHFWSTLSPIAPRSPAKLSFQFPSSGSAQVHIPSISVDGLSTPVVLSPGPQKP
Particulars: protein: recombinant; tags: N-terminal GST; dsDNA, one strand shown. A digest of the protocol:
as §1

Assay [3] concerns the target T3, GABPA (Homo sapiens, UniProt Q06546 1-454).
T3 sequence: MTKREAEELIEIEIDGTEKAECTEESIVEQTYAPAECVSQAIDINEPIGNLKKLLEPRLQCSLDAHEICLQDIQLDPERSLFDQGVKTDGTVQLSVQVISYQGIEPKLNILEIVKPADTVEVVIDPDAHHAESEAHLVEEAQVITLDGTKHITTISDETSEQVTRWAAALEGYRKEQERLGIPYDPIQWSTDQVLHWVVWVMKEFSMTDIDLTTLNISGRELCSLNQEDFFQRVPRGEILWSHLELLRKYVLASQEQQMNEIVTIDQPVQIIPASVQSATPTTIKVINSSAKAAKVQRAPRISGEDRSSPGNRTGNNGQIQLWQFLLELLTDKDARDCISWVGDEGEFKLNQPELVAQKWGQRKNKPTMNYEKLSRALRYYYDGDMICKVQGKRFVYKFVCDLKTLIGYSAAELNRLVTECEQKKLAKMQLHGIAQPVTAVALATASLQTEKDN
Particulars: protein: recombinant; tags: N-terminal GST; dsDNA, one strand shown. A digest of the protocol: as §1

Assay [4] deals with T4, ERG (Homo sapiens, UniProt P11308 1-479).
T4 sequence: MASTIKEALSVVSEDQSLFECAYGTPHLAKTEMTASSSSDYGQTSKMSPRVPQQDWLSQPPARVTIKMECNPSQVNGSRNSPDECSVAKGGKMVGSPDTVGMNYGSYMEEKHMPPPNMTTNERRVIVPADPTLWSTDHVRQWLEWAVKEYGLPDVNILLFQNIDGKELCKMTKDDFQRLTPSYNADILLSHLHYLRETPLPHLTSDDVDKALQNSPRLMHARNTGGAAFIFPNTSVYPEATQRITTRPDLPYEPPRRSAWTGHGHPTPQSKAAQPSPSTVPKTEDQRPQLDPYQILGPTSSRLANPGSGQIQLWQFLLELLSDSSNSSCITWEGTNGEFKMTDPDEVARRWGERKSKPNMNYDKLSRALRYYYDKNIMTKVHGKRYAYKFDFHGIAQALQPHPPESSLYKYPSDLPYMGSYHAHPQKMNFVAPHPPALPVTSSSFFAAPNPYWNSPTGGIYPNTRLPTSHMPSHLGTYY
Particulars: protein: recombinant; tags: N-terminal GST; dsDNA, one strand shown. A digest of the protocol: as §1

Assay [5] deals with ELF1 (Homo sapiens, UniProt P32519 1-619). Particulars: protein: recombinant; tags: N-terminal GST; dsDNA, one strand shown. A digest of the protocol: as §1
The target of assay [6] is T5, EHF (Homo sapiens, UniProt Q9NZC4 1-300).
T5 sequence: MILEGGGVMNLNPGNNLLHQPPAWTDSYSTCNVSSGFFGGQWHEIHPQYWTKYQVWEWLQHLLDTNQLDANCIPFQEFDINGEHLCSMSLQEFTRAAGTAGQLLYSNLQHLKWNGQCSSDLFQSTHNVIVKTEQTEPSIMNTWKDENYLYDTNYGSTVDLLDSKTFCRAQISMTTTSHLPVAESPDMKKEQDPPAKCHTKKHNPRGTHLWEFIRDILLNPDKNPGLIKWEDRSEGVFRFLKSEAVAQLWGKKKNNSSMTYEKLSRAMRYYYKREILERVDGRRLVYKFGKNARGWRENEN
Particulars: protein: recombinant; tags: N-terminal GST; dsDNA, one strand shown. In short, it runs like this:
as §1

The target in assay [7] is SPI1 (Homo sapiens, UniProt P17947 1-270). Particulars: protein: recombinant; tags: N-terminal GST; dsDNA, one strand shown. In short, it runs like this:
as §1

Assay [8] addresses SPIB (Homo sapiens, UniProt Q01892 1-262). Particulars: protein: recombinant; tags: N-terminal GST; dsDNA, one strand shown. A digest of the protocol:
as §1

In assay [9] the target is T6, ELK3 (Homo sapiens, UniProt P41970 1-407).
T6 sequence: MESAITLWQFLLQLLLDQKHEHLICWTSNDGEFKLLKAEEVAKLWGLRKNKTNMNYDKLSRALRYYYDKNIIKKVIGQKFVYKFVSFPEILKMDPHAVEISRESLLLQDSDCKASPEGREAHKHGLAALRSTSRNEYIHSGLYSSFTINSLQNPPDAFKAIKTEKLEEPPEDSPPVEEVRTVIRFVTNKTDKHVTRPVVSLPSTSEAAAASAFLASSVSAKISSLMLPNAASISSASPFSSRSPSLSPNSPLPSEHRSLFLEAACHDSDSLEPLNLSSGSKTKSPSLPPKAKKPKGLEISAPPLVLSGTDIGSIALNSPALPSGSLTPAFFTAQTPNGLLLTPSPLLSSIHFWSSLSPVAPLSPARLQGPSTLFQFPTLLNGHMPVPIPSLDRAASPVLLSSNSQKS
Particulars: protein: recombinant; tags: N-terminal GST; dsDNA, one strand shown. A digest of the protocol:
as §1

Assay [10] concerns the target T7, FEV (Homo sapiens, UniProt Q99581 1-238).
T7 sequence: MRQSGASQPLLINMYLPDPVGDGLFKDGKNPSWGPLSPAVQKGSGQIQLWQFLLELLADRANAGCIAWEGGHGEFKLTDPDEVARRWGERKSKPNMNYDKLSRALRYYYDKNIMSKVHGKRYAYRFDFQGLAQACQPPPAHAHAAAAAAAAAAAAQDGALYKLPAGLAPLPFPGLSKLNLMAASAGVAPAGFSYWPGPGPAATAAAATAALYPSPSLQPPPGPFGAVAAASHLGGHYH
Particulars: protein: recombinant; tags: N-terminal GST; dsDNA, one strand shown. In short, it runs like this: as §1

The target in assay [11] is ETV5 (Homo sapiens, UniProt P41161 1-510). Particulars: protein: recombinant; tags: N-terminal GST; dsDNA, one strand shown. In short, it runs like this:
as §1

Assay [12] deals with HSF1 (Homo sapiens, UniProt Q00613 1-529). Particulars: protein: recombinant; tags: N-terminal GST; chain copies: 3; dsDNA, one strand shown. A digest of the protocol:
as §1

The target of assay [13] is ELF4 (Homo sapiens, UniProt Q99607 1-663). Particulars: protein: recombinant; tags: N-terminal GST; dsDNA, one strand shown. A digest of the protocol: as §1
The target in assay [14] is T8, ELK4 (Homo sapiens, UniProt P28324-2 1-405).
T8 sequence: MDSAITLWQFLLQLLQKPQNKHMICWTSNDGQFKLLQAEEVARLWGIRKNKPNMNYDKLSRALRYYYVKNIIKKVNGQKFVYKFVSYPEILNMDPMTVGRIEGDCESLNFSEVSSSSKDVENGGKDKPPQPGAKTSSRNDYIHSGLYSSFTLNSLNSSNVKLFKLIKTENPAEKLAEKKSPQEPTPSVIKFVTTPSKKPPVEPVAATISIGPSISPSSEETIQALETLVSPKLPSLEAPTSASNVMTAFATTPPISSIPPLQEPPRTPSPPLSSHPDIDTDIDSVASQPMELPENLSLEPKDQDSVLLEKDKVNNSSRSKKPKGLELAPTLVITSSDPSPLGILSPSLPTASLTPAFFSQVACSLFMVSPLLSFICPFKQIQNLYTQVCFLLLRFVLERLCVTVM
Particulars: protein: recombinant; tags: N-terminal GST; dsDNA, one strand shown. In short, it runs like this: as §1

The target of assay [15] is T9, ETV2 (Homo sapiens, UniProt O00321 1-342).
T9 sequence: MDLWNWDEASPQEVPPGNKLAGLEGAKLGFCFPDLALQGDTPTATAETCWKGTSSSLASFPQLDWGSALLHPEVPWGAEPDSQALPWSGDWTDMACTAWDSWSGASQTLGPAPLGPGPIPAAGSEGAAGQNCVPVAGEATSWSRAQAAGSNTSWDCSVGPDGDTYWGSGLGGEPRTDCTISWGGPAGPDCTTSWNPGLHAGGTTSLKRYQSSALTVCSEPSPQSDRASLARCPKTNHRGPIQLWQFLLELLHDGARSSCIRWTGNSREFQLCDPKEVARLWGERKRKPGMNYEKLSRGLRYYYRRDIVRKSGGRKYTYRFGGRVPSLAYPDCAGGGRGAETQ
Particulars: protein: recombinant; tags: N-terminal GST; dsDNA, one strand shown. A digest of the protocol: as §1

Assay [16] has as its target T10, ELF3 (Homo sapiens, UniProt P78545 1-371).
T10 sequence: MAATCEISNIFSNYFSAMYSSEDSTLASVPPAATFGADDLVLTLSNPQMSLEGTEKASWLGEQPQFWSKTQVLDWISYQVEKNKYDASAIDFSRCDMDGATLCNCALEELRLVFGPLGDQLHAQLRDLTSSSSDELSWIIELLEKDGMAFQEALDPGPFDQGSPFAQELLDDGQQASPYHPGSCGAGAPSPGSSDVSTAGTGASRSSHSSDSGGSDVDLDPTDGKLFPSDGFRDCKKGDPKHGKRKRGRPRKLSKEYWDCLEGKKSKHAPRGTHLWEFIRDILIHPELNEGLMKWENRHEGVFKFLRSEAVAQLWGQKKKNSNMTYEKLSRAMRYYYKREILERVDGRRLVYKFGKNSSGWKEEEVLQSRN
Particulars: protein: recombinant; tags: N-terminal GST; dsDNA, one strand shown. In short, it runs like this: as §1

The target of assay [17] is ETV1 (Homo sapiens, UniProt P50549 1-477). Particulars: protein: recombinant; tags: N-terminal GST; dsDNA, one strand shown. In short, it runs like this:
as §1

This note sets out measurements from publication PMC7862700, “An all-to-all approach to the identification of sequence-specific readers for epigenetic DNA modifications on cytosine”.

Sequence of ETV5 (P41161 whole entry): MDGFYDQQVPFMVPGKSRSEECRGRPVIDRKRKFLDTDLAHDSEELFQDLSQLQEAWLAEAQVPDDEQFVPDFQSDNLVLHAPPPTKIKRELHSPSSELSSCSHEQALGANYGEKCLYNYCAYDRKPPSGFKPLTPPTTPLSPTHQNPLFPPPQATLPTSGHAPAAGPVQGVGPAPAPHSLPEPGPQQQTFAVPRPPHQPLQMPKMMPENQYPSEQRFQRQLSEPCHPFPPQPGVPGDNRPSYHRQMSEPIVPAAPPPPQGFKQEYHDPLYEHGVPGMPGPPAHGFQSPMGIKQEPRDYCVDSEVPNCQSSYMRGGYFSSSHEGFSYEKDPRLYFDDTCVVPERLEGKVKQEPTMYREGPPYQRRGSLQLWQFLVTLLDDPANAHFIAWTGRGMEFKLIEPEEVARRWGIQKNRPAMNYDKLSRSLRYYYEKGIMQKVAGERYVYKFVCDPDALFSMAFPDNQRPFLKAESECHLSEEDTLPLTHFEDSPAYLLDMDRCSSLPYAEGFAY
Sequence of ELF4 (Q99607 whole entry): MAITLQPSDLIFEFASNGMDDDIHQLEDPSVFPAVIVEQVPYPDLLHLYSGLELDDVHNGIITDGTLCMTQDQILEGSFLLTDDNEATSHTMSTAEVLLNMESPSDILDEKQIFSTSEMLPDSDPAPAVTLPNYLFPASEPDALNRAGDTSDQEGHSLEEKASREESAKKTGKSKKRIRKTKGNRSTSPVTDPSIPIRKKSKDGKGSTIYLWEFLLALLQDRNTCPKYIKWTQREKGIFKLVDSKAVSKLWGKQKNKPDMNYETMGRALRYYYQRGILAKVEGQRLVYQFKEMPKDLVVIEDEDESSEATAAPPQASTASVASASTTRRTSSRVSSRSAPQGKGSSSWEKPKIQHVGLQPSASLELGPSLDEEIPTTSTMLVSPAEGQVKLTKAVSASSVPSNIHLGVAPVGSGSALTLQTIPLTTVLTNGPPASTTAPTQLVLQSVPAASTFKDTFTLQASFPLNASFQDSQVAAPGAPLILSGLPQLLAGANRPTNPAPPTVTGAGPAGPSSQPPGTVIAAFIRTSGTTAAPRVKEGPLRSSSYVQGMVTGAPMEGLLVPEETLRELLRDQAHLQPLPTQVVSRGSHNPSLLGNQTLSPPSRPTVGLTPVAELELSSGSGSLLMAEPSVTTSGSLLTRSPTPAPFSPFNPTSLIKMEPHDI
Sequence of SPIB (Q01892 whole entry): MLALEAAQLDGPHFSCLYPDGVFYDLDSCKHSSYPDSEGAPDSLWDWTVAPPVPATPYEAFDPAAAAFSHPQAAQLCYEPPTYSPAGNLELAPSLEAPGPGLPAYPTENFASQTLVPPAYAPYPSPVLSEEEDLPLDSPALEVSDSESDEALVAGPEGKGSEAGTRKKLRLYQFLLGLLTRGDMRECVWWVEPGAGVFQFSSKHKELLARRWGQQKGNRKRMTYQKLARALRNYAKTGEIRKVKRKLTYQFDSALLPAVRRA
Sequence of HSF1 (Q00613 whole entry): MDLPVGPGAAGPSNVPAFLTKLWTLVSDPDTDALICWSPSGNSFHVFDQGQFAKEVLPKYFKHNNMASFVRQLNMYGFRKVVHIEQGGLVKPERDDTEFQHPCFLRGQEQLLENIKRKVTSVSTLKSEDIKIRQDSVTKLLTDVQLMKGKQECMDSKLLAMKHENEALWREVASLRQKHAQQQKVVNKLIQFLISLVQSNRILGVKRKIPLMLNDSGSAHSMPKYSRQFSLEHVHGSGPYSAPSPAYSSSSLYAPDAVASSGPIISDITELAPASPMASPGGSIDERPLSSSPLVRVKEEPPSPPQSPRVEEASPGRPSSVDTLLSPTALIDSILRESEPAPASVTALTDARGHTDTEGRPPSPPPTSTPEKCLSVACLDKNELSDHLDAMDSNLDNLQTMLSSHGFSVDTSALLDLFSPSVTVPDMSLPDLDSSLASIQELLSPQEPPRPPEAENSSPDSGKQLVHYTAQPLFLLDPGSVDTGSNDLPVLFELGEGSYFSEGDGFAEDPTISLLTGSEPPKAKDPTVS
Sequence of ETV1 (P50549 whole entry): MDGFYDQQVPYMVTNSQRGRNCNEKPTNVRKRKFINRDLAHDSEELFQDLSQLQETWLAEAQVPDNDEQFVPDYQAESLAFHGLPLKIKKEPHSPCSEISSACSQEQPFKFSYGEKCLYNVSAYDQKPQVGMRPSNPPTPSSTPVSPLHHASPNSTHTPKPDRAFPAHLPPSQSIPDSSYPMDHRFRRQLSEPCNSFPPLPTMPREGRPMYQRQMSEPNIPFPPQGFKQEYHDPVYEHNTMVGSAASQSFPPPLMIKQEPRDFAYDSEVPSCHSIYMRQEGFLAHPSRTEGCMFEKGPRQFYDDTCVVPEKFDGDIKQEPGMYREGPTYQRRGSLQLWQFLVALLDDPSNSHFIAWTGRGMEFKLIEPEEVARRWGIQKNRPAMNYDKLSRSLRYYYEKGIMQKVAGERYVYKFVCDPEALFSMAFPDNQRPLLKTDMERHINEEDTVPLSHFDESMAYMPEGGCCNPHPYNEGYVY
Sequence of ELF1 (P32519 whole entry): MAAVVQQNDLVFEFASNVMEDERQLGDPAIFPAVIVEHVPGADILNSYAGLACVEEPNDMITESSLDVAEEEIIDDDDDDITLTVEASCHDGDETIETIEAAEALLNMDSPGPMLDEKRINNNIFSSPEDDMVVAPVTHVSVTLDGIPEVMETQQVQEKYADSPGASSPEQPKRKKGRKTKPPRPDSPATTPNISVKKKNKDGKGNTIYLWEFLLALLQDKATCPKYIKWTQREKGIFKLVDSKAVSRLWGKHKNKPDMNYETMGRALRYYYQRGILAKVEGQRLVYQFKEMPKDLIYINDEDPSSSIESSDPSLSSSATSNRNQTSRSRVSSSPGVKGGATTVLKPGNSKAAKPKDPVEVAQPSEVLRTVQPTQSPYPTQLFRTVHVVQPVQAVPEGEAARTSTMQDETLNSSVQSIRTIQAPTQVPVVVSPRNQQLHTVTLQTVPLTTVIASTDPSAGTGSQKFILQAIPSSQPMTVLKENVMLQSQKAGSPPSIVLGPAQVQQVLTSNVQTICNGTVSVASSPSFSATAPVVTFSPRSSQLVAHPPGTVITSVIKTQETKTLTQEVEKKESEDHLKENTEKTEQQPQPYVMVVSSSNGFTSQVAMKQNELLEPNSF

As to CGTTCA, the binding signal in assay [1] was 1.11 fold enrichment (6-mer frequency, TF over GST control); in assay [2], 1.24 fold enrichment (6-mer frequency, TF over GST control); in assay [3], 1.24 fold enrichment (6-mer frequency, TF over GST control); in assay [4] it was 1.09 fold enrichment (6-mer frequency, TF over GST control); in assay [5], 1.13 fold enrichment (6-mer frequency, TF over GST control); in assay [6], 1.18 fold enrichment (6-mer frequency, TF over GST control). For the same sequence, the binding signal in assay [7] was 1.16 fold enrichment (6-mer frequency, TF over GST control); in assay [8] it was 1.2 fold enrichment (6-mer frequency, TF over GST control); in [9], 1.07 fold enrichment (6-mer frequency, TF over GST control); in assay [10] it was 1.25 fold enrichment (6-mer frequency, TF over GST control); in assay [11], 1.16 fold enrichment (6-mer frequency, TF over GST control); in [12], 1.03 fold enrichment (6-mer frequency, TF over GST control). For the same sequence, the binding signal is 1.17 fold enrichment (6-mer frequency, TF over GST control) in assay [13]; 1.14 fold enrichment (6-mer frequency, TF over GST control) in assay [14]; 1.19 fold enrichment (6-mer frequency, TF over GST control) in [15]; 1.13 fold enrichment (6-mer frequency, TF over GST control) in assay [16]; 1.18 fold enrichment (6-mer frequency, TF over GST control) in [17].
